# Bioassay records deposited in PubChem BioAssay by National Center for Advancing Translational Sciences (NCATS).
# D2 antagonist = D2 dopamine receptor (human) antagonism | P14416 | HEK293 TREx D2 cells, calcium flux, dopamine EC80 | inhibition, % at 10 µM | 2% of 340,000 active; in the data active = inhibition above about 30%; inactive = below that, where a call was filed; note: 0% is about no effect
# Target sequence (P14416 whole entry, looked up): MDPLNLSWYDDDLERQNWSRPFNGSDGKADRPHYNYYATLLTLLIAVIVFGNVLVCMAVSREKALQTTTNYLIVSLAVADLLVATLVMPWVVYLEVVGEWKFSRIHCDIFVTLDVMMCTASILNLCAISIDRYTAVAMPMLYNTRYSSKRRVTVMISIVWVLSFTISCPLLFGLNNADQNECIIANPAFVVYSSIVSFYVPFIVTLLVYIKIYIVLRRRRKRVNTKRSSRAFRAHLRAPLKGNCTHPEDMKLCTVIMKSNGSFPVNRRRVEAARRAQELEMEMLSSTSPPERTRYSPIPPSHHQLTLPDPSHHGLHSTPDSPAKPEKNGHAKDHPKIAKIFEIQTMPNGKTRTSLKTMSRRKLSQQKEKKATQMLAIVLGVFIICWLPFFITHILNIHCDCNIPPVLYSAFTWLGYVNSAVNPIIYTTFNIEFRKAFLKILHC
#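 Dopamine at EC80 is the agonist stimulus; test compounds precede it by 180 s. Calcium flux read kinetically in a force-coupled, inducible HEK293 T-REx D2 cell line.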
# D2 PAM-1 = positively modulates the human D2 dopamine receptor allosterically. P14416. HEK293 T-REx D2, calcium flux, EC20 dopamine potentiation. potentiation, % at 10 µM. 0.34% of 340,000 active. AID 485347;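 active = potentiation over 3 SD above the plate norm, cut at about 30% in these data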; note: 0% is about no effect
#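 Primary screen. Calcium kinetics in induced HEK293 T-REx D2 cells: compound pre-addition 180 s, EC20 dopamine, 180 s more.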
# D2 PAM-2 = potentiates the human D2 dopamine receptor allosterically; P14416; DiscoveRx D2 beta-arrestin cells, luminescence, 90 min; 100% = 57 uM dopamine signal; potentiation, % (no concentration beside the values); 0.23% of 360,000 active; AID 624464; in the data active = potentiation above about 50%; inconclusive = mostly about 30% to 49%
#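 D2 cells co-treated with compound plus 50 nM dopamine (EC20) for 90 min at 37 deg C to detect potentiation. Beta-arrestin recruitment was read as enzyme-fragment luminescence after 1 h at ambient temperature. Full response was set by 57 uM dopamine.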
# D2 ag-1 = activates the human D2 dopamine receptor. P14416. DiscoveRx PathHunter D2 beta-arrestin, luminescence, 90 min; 100% = 57 uM dopamine signal. activation, % (no concentration beside the values). 0.084% of 360,000 active. AID 624465; in the data active = activation above about 40%; inconclusive = between about 15% and that limit
#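 Agonist mode: compounds alone added to overnight-plated D2 PathHunter cells for 90 min at 37 C, with 57 uM final dopamine (EC100) defining full response. Beta-arrestin recruitment detected by chemiluminescent reagent, read after 1 h at ambient temperature.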
# D2 ag-2 = activates the human D2 dopamine receptor. P14416. HEK293 T-REx D2 cells, calcium flux agonist mode. activation, % at 2 µM. 0.53% of 340,000 active;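 active = activation over 3 SD above normal in the single-dose calcium agonist read, cut at about 30% in these data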; note: 0% is about no effect
#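 Tetracycline-induced HEK293 T-REx cells with force-coupled D2 receptor, plated overnight at 30 C, loaded with no-wash calcium dye. After a 10 s baseline, compound was pin-added and calcium flux read kinetically for 180 s; calcium rises flagged agonists.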
# Numbers without * were called inactive; ? = inconclusive; · = no result given. Sampled rows, rich in hits. Any-hit rate of the full collection: about 2.4%.
SMILES,D2 antagonist,D2 PAM-1,D2 PAM-2,D2 ag-1,D2 ag-2
COc1ccccc1Cn1c(C2CC(=O)N(c3ccccc3OC)C2)nc2ccccc21 (stereo unspecified),·,-1,·,·,6
O=C(CCC(=O)Nc1ccc(Br)cc1)N/N=C/c1ccccc1F,7,-1,-6,3,0
COc1ccc(N=C2S/C(=C\c3cc(C)n(C)c3C)C(=O)N2CC(C)C)cc1,13,11,-8,-8,0
O=C(N/N=C/C=C/c1ccccc1[N+](=O)[O-])c1cccs1,39*,-22,-18,1,-1
COc1ccc(C2NC(=O)N(C)C3=C2C(=O)N(c2cccc(Cl)c2)C3)cc1 (stereo unspecified),·,-5,·,·,0
Oc1ccc2ccccc2c1C=Nc1cc(C(F)(F)F)ccc1N1CCCC1,6,11,55*,7,0
CN1/C(=C\C(=O)C[n+]2ccc(C(=O)c3ccccc3)cc2)C(C)(C)c2ccccc21,15,-3,53*,6,2
CCOc1ccc(OCC)c2sc(C)nc12,-23,37*,-7,-4,-2
CCN1C(=O)c2ccccc2S(=O)(=O)c2ccc(C(=O)NCc3ccccc3)cc21,·,7,·,·,1
COc1ccc(OC)c(C(C)NC(=O)Cn2c(=O)cc(C)c3c(C)nn(-c4ccc(C)cc4)c32)c1 (stereo unspecified),·,-7,·,·,0
CC(C)(C)C(=O)Nc1nc(-c2ccc3c(c2)OCO3)cs1,-3,22,-18,-3,-1
Cc1cc(Nc2ccccc2)nn1C(=O)c1ccc(Cl)cc1,20,-4,-6,1,-1
O=C1Cc2cc(S(=O)(=O)NCc3ccccc3Cl)cc3c2N1CCC3,11,34*,-3,-2,0
CCCCn1c(N)c(N(CC)C(=O)c2cccc(F)c2)c(=O)[nH]c1=O,-2,-3,-4,-5,4
Cc1ccc(S(=O)(=O)N(C)C)cc1NC(=O)COC(=O)C1CCN(S(=O)(=O)c2cccs2)CC1,35*,0,-4,-4,0
NC(=O)c1nc(-c2ccc(F)c(F)c2)nc2c1[nH]c(=O)n2-c1cccc(Cl)c1,·,6,·,·,0
Cc1nn(C(=O)c2cc3sccc3[nH]2)c(C)c1C,34*,-3,-3,0,0
CCc1ccc(OC(=O)c2cccnc2)cc1,32*,2,-6,-6,-2
O=C(NC1CCN(Cc2ccccc2)CC1)c1cccc(S(=O)(=O)Nc2ccc(Br)cc2)c1,34*,-17,-32,3,1
CCCCC(=O)NCc1ccc2c(c1)cc(C)n2C,34*,-10,-11,-2,1
CC1CCN(CCCn2c(=S)[nH]c3ccccc3c2=O)CC1,22,-18,-42,-3,0
Oc1cccc(Nc2ncnc3ccccc23)c1,51*,3,-10,-2,0
O=C(ONC1=NCCCCC1)c1ccc(Cl)cc1,7,5,?,?,1
S=C(NC1CCCCC1)NC1CC2CCC(C1)N2Cc1ccccc1 (stereo unspecified),77*,-9,-23,-6,1
COc1cc(C2=NOC(C(=O)Nc3ccc4c(c3)OCO4)C2)cc(OC)c1OC (stereo unspecified),-3,11,5,0,-1
SMILES,D2 antagonist,D2 PAM-1,D2 PAM-2,D2 ag-1,D2 ag-2
COc1ccccc1/C=C\C(=O)NCC(=O)N/N=C/c1ccc(O)cc1O,77*,-21,-11,-2,-2
CSc1ccc(C(=S)N2CCN(CCO)CC2)cc1,-21,10,-12,-3,-1
CSc1ccc(CNC(=O)CN2C(=O)C3CCCCN3c3ccc(C(=O)N4CCCC4)cc32)cc1 (stereo unspecified),·,-1,·,·,·
Cn1cc(S(=O)(=O)N2CCN(c3ccccc3F)CC2)c(=O)n(C)c1=O,32*,0,-9,-3,0
COc1cc(C(=O)CC2(O)C(=O)N(Cc3ccccc3Cl)c3ccccc32)cc(OC)c1OC (stereo unspecified),·,19,·,·,1
O=C(Cc1ccccc1)N[C@@H](Cc1ccc(O)cc1)C(=O)O,36*,3,·,·,0
COc1ccc(NC(=O)CN(C)C(=O)Cc2ccc3c(c2)OCCO3)cc1,-32,0,4,2,1
CCc1nc(SCC(=O)Nc2ccccc2OC)c2c(C)c(C)sc2n1,-7,-9,9,-6,1
CCCCNc1c2c3c(cccc3n(C)c1=O)C(=O)c1ccccc1-2,11,-12,-6,0,93*
CCCc1ccc(OC(C)c2nc(-c3ccc(-n4cccc4)cc3)no2)cc1 (stereo unspecified),·,-4,·,·,0
O=C(CN1C(=O)COc2ccc(S(=O)(=O)N3CCCC3)cc21)N1CCCC1,-7,1,-6,-3,0
